# Measured values taken from the supplement of paper PMC7724964.
# T1: YWHAE 1-255 14-3-3 (domain begin residue: 1, domain end residue: 255), P62258
# T1 chain: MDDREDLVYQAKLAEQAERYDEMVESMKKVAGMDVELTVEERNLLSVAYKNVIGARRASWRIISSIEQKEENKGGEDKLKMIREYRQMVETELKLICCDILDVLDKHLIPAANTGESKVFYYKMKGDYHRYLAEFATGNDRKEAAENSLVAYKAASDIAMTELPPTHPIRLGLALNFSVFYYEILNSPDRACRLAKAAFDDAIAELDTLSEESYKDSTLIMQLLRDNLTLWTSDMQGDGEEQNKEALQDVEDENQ
# T2: YWHAB 1-246 14-3-3 (domain begin residue: 1, domain end residue: 246), P31946
# T2 chain: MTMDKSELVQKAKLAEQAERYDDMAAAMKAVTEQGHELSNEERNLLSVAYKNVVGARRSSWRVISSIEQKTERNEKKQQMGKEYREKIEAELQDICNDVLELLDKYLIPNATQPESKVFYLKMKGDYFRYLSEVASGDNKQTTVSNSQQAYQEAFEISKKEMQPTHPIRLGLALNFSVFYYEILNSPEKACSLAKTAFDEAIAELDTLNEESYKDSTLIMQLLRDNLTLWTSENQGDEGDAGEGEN
# T3: WDR74 1-387 WD40 (domain begin residue: 1, domain end residue: 387), Q6RFH5
# T3 chain: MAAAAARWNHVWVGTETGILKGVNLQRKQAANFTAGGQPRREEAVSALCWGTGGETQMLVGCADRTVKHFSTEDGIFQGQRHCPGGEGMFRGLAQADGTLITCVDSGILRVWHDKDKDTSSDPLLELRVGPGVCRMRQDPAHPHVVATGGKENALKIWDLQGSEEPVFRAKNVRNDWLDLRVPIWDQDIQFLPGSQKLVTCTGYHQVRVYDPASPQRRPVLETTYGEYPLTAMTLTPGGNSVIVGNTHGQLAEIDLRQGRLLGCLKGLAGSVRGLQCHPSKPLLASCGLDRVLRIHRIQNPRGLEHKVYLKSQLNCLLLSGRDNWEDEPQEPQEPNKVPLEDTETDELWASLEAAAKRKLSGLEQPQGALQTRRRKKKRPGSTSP
# T4: ZGPAT 120-268 zf-CCCH+TUDOR (domain begin residue: 120, domain end residue: 268), Q8N5A5
# T4 chain: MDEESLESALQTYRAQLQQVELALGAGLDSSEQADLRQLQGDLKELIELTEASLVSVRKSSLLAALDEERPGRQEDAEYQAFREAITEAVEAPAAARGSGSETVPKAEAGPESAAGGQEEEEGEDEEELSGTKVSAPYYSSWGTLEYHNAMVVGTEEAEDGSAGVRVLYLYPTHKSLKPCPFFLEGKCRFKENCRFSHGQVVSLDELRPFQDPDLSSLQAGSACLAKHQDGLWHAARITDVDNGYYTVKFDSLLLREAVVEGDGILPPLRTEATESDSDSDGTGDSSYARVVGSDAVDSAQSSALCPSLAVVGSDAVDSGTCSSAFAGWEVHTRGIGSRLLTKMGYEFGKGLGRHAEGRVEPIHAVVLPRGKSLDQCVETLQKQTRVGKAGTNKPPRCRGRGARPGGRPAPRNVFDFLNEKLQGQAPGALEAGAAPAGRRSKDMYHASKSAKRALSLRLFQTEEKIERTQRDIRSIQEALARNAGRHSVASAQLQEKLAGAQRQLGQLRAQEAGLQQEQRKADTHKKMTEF
# T5: YWHAH 2-246 14-3-3 (domain begin residue: 2, domain end residue: 246), Q04917
# T5 chain: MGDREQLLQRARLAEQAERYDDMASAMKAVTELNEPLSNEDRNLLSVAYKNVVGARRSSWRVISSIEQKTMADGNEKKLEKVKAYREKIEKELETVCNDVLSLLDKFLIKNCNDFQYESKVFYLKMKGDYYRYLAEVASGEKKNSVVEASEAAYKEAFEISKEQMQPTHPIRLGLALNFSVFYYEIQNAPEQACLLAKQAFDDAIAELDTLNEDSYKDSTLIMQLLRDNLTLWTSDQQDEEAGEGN
# T6: YWHAZ 1-245 14-3-3 (domain begin residue: 1, domain end residue: 245), P63104
# T6 chain: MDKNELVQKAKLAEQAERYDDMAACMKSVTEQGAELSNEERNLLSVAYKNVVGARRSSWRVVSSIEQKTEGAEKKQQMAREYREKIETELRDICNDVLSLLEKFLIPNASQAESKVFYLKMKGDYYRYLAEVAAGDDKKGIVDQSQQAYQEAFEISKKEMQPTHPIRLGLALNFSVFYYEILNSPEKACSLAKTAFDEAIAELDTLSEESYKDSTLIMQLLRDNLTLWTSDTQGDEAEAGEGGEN
# T7: YWHAG 1-247 14-3-3 (domain begin residue: 1, domain end residue: 247), P61981
# T7 chain: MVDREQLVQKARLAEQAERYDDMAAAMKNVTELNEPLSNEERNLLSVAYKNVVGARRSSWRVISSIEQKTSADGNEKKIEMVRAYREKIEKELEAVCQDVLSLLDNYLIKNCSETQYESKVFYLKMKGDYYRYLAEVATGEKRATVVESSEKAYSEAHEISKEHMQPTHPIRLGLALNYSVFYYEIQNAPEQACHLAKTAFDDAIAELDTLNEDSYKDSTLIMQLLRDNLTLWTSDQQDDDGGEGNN
# Assays:
# Assay in all cases: phage ELISA signal ratio (GST-PRM binding over GST background); higher = stronger binding of peptide-phage to the PRM
# [1] = target: T1, YWHAE 1-255 14-3-3 (domain begin …
# Method in brief: (§1)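 Each value is the phage ELISA signal on the glutathione S-transferase (GST)-domain fusion divided by the signal on GST alone. Human peptide recognition domains were expressed in 96-well plates, fused to the C-terminus of GST, and selected against an M13 phage library carrying randomized, cysteine-free, glycine-flanked hexadecapeptides on the gene-8 major coat protein. After five selection rounds, approximately 48 individual clones from rounds 4 and 5 were tested by phage ELISA, and positive clones were sequenced.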
# [2] = target: T2, YWHAB 1-246 14-3-3 (domain begin …
# Method in brief: as §1
# [3] = target: T3, WDR74 1-387 WD40 (domain begin residue: …
# Method in brief: as §1
# [4] = target: T4, ZGPAT 120-268 zf-CCCH+TUDOR (domain …
# Method in brief: as §1
# [5] = target: T5, YWHAH 2-246 14-3-3 (domain begin …
# Method in brief: as §1
# [6] = target: T6, YWHAZ 1-245 14-3-3 (domain begin …
# Method in brief: as §1
# [7] = target: T7, YWHAG 1-247 14-3-3 (domain begin …
# Method in brief: as §1
binder,measurement,setting,value
EWSVWDHVPRDWQTVG,phage ELISA signal ratio,[1],17.7
VVFSDYWVDWHVEYMG,phage ELISA signal ratio,[2],11.9
PALSDVWDSIPLEFAW,phage ELISA signal ratio,[3],6.43
EPHMLYDMWREWVTAD,phage ELISA signal ratio,[4],3.14
SLEWLDLAQWTDPHQR,phage ELISA signal ratio,[5],19.8
EHPHYWTPWHVDYMLR,phage ELISA signal ratio,[6],4.41
QNIEFVWWHKEWLENQ,phage ELISA signal ratio,[2],15.1
same,phage ELISA signal ratio,[6],6.38
VEYLDLANFDPMAGKW,phage ELISA signal ratio,[5],26.2
DYMSTLFDSIPTHVST,phage ELISA signal ratio,[4],8.28
SQAMDLNAGWPWDIVM,phage ELISA signal ratio,[4],8.17
VKSYYTTWHVQWLMDW,phage ELISA signal ratio,[6],6.31
GLHQLDWLDLADIYPK,phage ELISA signal ratio,[5],18.7
MDWLDLAGQESLFPLW,phage ELISA signal ratio,[5],17.1
LEWLDLAQWHGGENSR,phage ELISA signal ratio,[5],21
PSPQPWWTDWHAEWVN,phage ELISA signal ratio,[7],16.1
DYMSQLWDHMSVDIYP,phage ELISA signal ratio,[4],5.82
HQQGDDWVIAEIPPFR,phage ELISA signal ratio,[7],19.8
YMQNLDTQWMLWLQGP,phage ELISA signal ratio,[1],9.78
DFMSDMFLQQLDTVGL,phage ELISA signal ratio,[3],7.8
MPEYWVDWHMEYVQEM,phage ELISA signal ratio,[6],28.1
FDSYWEAAFDQLQMAE,phage ELISA signal ratio,[3],7.17
VWPMPQTWAEWQDLLA,phage ELISA signal ratio,[2],17.7
PQSLQEAMVVWQTWSG,phage ELISA signal ratio,[7],21.6
RPAWMDSATWLMIQEW,phage ELISA signal ratio,[2],22
HPPWWEPWHVEFLLQD,phage ELISA signal ratio,[2],22.7
HKMEPWYTDWHADFLM,phage ELISA signal ratio,[2],9.61
DMWSQWEEWNAVMPWE,phage ELISA signal ratio,[3],9.73
GDVSNLSEAMELWRSW,phage ELISA signal ratio,[5],17.6
